From paper PMC4336329 (PLoS ONE, 2015)
The campaign covered roughly 310,000 compounds. About 14,000 (4.5%) showed an effect of 50% or more. Effects have a minus sign here. This excerpt belongs to a sample that is enriched for strong results.

The compounds below were run against human ether-à-go-go-related gene (hERG) potassium channel (human, UniProt Q12809) (assay: primary screen, population patch clamp on CHO cells stably expressing hERG; higher = less effect of the substance).
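Note: peak tail current of the secondary pulse compared with the same well before compound.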

human ether-à-go-go-related gene (hERG) potassium channel, sequence (Q12809 whole entry, looked up): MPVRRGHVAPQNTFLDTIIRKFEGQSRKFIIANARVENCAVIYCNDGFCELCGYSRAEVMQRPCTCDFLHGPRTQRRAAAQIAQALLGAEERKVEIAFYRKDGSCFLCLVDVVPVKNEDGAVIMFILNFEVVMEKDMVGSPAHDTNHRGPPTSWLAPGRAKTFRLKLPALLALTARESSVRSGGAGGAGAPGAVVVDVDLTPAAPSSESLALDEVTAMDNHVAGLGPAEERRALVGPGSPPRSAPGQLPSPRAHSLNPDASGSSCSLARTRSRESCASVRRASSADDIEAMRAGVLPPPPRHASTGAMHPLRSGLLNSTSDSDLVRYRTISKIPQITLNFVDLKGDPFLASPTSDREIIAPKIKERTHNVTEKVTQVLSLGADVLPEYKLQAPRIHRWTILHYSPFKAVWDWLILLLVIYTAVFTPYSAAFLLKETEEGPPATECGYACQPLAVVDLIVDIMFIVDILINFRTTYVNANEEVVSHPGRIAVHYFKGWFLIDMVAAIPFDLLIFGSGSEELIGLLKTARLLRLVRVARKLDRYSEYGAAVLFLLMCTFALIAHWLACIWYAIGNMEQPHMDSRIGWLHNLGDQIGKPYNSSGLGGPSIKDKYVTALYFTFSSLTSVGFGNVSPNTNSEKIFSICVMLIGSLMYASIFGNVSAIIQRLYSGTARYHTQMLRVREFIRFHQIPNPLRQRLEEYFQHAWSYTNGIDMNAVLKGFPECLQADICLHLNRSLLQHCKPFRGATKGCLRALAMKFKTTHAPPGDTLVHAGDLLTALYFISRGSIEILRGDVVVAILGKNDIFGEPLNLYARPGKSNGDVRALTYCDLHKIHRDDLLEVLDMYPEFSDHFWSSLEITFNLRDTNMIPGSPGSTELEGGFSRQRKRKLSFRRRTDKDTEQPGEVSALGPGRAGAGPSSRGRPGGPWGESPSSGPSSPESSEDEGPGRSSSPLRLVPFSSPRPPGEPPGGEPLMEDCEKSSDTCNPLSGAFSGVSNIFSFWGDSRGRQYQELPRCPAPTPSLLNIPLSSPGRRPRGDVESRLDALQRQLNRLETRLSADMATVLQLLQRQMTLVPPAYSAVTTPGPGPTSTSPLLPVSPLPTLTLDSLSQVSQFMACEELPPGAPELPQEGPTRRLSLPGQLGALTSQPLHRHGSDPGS

Row | Structure (SMILES) | hERG current change (%, negative = inhibition) at 10uM [%]
1 | COc1cc(/C=C(/C#N)C(=O)Nc2ccccc2)c(Br)cc1OCc1ccc(C(=O)O)cc1 | 9.98
2 | O=C(Nc1ccnn1C1CCN(CC(O)CO)CC1)C1CCCC1 (stereo not drawn) | 11.4
3 | COc1cc(C2(O)CCCCC2C)cc(OC)c1OC (stereo not drawn) | 15.9
4 | Cl.Nc1nc(Nc2cccc(F)c2)nc2ccccc12 | -19.3
5 | COc1cccc(NC(=O)Nc2cc(C(=O)O)ccc2N2CC3CC(C2)c2cccc(=O)n2C3)c1 (stereo not drawn) | 8.25
6 | COCC(C)NC(=O)CSc1ncnc2sc(-c3ccccc3)cc12 (stereo not drawn) | -10.1
7 | Cc1ccc(NS(=O)(=O)c2ccc(C3CCCCC3)cc2)cc1 | -10.3
8 | COc1nc(NC(C)(C)C)nc(Oc2ccc(=O)n(C)n2)n1 | 16.8
9 | CCn1c(N2CCN(C(=S)NCCc3ccccc3)CC2)nc2ccccc21 | -50
10 | Cc1ccc2c(c1)CC1(CN2C)C(=O)NC(=O)N(CCc2ccccc2)C1=O (stereo not drawn) | -15.2
11 | Cc1cc(Cl)c(OCCCN(C)C)c(Br)c1.O=C(O)C(=O)O | -40.4
12 | CC(=O)c1cc2ccccc2oc1=O | 2.96
13 | Nc1cc(=O)[nH]c(SCc2ccccc2Cl)n1 | 3.76
14 | CC(=O)N1CCN(c2ccc(NC(=O)c3ccc([N+](=O)[O-])cc3Cl)cc2)CC1 | -8.49
15 | Cc1ccc(Nc2c3c(nc4ccccc24)CCC3)cc1.Cl | -78.8
16 | Cc1ccc(S(=O)(=O)N2CCN(C3CC(=O)N(CCc4ccccc4)C3=O)CC2)cc1C (stereo not drawn) | -27.7
17 | COc1ccc(N2CCCC2=N)c(OC)c1.Cl | 12.7
18 | N#Cc1ccccc1OCC(=O)Nc1ccc2c(c1)OCCCO2 | 3.08
19 | C#CCOC(=O)c1cc(Cl)c(=O)n(Cc2ccc(Cl)cc2Cl)c1 | -18.8
20 | COC(=O)CSc1nccc(C)n1 | 14.6
21 | CC(C)Oc1ccc(N2CC(C(=O)Nc3ccccc3C(=O)NC3CC3)CC2=O)cc1 (stereo not drawn) | -66.2
22 | COc1ccc(OC)c2[nH]c(=O)c(CCNS(=O)(=O)c3ccc(F)cc3)cc12 | 1.59
23 | CCN1CCN(CCNC(=O)Cn2c(=O)c3cccn3c3ccc(F)cc32)CC1 | -2.61
24 | CCC1Sc2ccc(S(=O)(=O)CCC(=O)Nc3ccc(NC(C)=O)cc3)cc2NC1=O (stereo not drawn) | 19

Row | Structure (SMILES) | hERG current change (%, negative = inhibition) at 10uM [%]
25 | O=c1c2ccccc2[nH]c(=S)n1CCN1CCCCC1 | -1.11
26 | CCCCn1nc(C(=O)Nc2c(C)n(C)n(-c3ccccc3)c2=O)c2ccccc2c1=O | -17.9
27 | COc1ccc(N2CCN(C(=O)CN3C(=O)C4CC=CCC4C3=O)CC2)cc1 (stereo not drawn) | 12.3
28 | CCOc1c2ccc(C(=O)NCCCCc3ccccc3)cc2nn1C | -14.5
29 | Cc1cnc(C)c(N2CCN(C(=O)C3CCC(=O)N(CCc4cccc(F)c4)C3)CC2)n1 (stereo not drawn) | -53.9
30 | COc1cc(C(=O)N2CCN(CCCc3ccccc3)CC2)cc(OC)c1OC | -9.98
31 | Cc1cccc(NC(=O)c2cc(S(=O)(=O)NCc3ccco3)ccc2F)c1C | 4.11
32 | COCCCNCCCCSc1ccc(Cl)cc1 | -37.9
33 | O=C(c1ccc(COc2ccc3c(c2)CCC3)o1)N1CCN(c2ccccc2)CC1 | 15.5
34 | COc1ccc(NC(=O)C2CCN(C(=O)c3ccc(OC)cc3)CC2)cc1 | -72.2
35 | Cc1cn(C)c(=O)n(C)c1=O | 4.46
36 | CN(CC(=O)Nc1cccc([N+](=O)[O-])c1)S(=O)(=O)c1ccccc1 | -51.9
37 | COCCN(C(=O)CCCC(=O)Nc1ccccn1)C(C(=O)NC1CCCC1)c1ccc(C)cc1 (stereo not drawn) | -5.66
38 | CCOc1ncccc1C(=O)NC(C)CCc1ccccc1 (stereo not drawn) | -6.92
39 | CCc1ccc(-c2nc(CN3CCCC(C(=O)NCCc4ccc(OC)c(OC)c4)C3)c(C)o2)cc1 (stereo not drawn) | -50.5
40 | O=C(CSc1nnc(NC(=O)c2ccccc2F)s1)Nc1ccccc1F | 30.9
41 | N#CCC(=O)NNC(=S)NC(=O)C(c1ccccc1)c1ccccc1 | 5.41
42 | CCN(CC)C(=O)CSc1ccccc1N | 13
43 | O=C(CN1CCC(NC(=O)c2cccc(F)c2)CC1)Nc1ccc(Br)cc1 | -73
44 | CCCCOc1ccc(S(=O)(=O)n2c(C)nc3ccccc32)cc1 | 0.0246
45 | Cc1ccc(NC(=O)CCC(=O)Nc2ccc(C)cc2)cc1 | 12.2
46 | O=C(c1ccc(F)cc1)N1CCC(C(=O)N2CCN(Cc3ccc4c(c3)OCO4)CC2)CC1 | -10.5
47 | CCOC(=O)CSc1nc(N)cc(=O)[nH]1 | 7.78
48 | COc1ccc2occ(C(=O)c3coc4ccc(O)c(CN(C)C)c34)c2c1.Cl | -72.1

Row | Structure (SMILES) | hERG current change (%, negative = inhibition) at 10uM [%]
49 | Cc1ccc(S(=O)(=O)NNC(=O)Cc2cccn2C)cc1 | 11.2
50 | COc1cccc(CNC(=O)CCC2CCCN(C(=O)c3cc(C)[nH]n3)C2)c1 (stereo not drawn) | 31.9
51 | Cc1ccc(S(=O)(=O)N2CCCN(C(=O)CNC(=O)c3cccc(C)c3)CC2)cc1 | -54.3
52 | COc1ccc(C2C(C(=O)N3CCN(c4ccccn4)CC3)CC(=O)N2c2ccc(OC)cc2)cc1 (stereo not drawn) | -78.7
53 | CCOC(=O)N1CCN(Cc2nc3cc(NC(=O)c4ccco4)ccc3n2CC)CC1 | -58
54 | O=c1[nH]cnc2c1nc(SCc1ccccc1)n2C1OC(CO)C(O)C1O (stereo not drawn) | -2.32
55 | CCN(CC)CCCNC(=S)Nc1ccc(Br)cc1 | -53.2
56 | NCC/C=C1/c2ccccc2CSc2ccccc21.O=C(O)/C=C\C(=O)O | -3.76
57 | COc1cc(C(C)=O)ccc1OCC(O)CN1CCN(c2ccccc2)CC1 (stereo not drawn) | -31.5
58 | Cc1cc(Cl)c(OCCOCCN2CCC(C)CC2)c(Br)c1.O=C(O)C(=O)O | -57.6
59 | c1ccc(-c2csc3ncnc(N4CCN(Cc5ccc6c(c5)OCO6)CC4)c23)cc1 | -57.6
60 | Cc1cc(NC(=O)COC(=O)c2n[nH]c3ccccc23)no1 | 8.9
61 | CCN1CCN(C(c2cccs2)C(C)NC(=O)C(C)C)CC1 (stereo not drawn) | 9.03
62 | Cc1ccc(-n2c3nc(=O)[nH]c(=O)c-3cc3cc([N+](=O)[O-])ccc32)cc1C | -26.9
63 | CN(CCOc1ccccc1)C(=O)c1ccc(Cl)c(S(=O)(=O)N2CCCCC2)c1 | -67.4
64 | COc1ccc(S(=O)(=O)C(C#N)c2nc3ccccc3nc2N2CCC(C)CC2)cc1 (stereo not drawn) | 18.6
65 | CCOc1ccc(N(C)Cc2cc(=O)oc3ccc(OCC)cc23)cc1 | -1.17
66 | CCCCc1ccc(N2C(=NC(=O)C3CCCO3)SC3CS(=O)(=O)CC32)cc1 (stereo not drawn) | -56.5
67 | CC1(C)CC(=O)C=C(c2ccc(I)cc2)C1 | -2.72
68 | CCOC(=O)C1=C(COC(=O)[C@H](C)NS(=O)(=O)c2ccc(NC(C)=O)cc2)NC(=O)NC1C (stereo partly drawn) | 21.2
69 | CCOc1ccc(C(=O)Nc2c(C(=O)N3CCC(N4CCCCC4)CC3)oc3ccccc23)cc1 | -83.2
70 | O=C(c1ccc([N+](=O)[O-])o1)N1CCN(c2nc3ccc(F)cc3s2)CC1 | -23.7
71 | CCCCN(Cc1ccccc1)C1CCN(CCc2ccccc2)CC1 | -72.2
72 | COCC1CCN(C(=O)c2ccc3oc(Cc4ccccc4)nc3c2)C1 (stereo not drawn) | -0.23

Row | Structure (SMILES) | hERG current change (%, negative = inhibition) at 10uM [%]
73 | O=C(COc1ccccc1C(=O)Nc1ccccc1)NCCc1ccccc1 | 34.4
74 | NC(=O)c1ccccc1NCC(=O)c1ccc(Cl)cc1 | 16.4
75 | CCOC(=O)C1(CCCc2ccccc2)CCN(Cc2cnc(C)s2)CC1 | -73.1
76 | Cc1nc2cc(C(=O)O)ccc2n1C1CCCCC1 | 7.52
77 | COc1ccc(OC)c(NC(=O)CSc2nnc(C3CCCCC3)o2)c1 | -19
78 | Cc1c(C(=O)N2CCN(C(=O)c3ccco3)CC2)oc2c(Cl)cccc12 | -34.3
79 | c1ccc(-c2csc3nnc(SCc4ccc5c(c4)OCCO5)n23)cc1 | -3.29
80 | COc1cccc(C2=CC(c3ccc(N(C)C)cc3)n3ncnc3N2)c1 (stereo not drawn) | -1.72
81 | O=[N+]([O-])c1ccc(N2CCN(CCO)CC2)c2ncccc12 | -45.4
82 | COc1ccc(C(=O)Nc2ccnn2C2CCN(C(=O)c3cccnc3)CC2)cc1 | 12.3
83 | O=C1C=C(c2ccccc2)CC(c2ccc(F)cc2)C1 (stereo not drawn) | -28.2
84 | Cl.c1cncc(CNc2ncnc3sc4c(c23)CCC4)c1 | -56.2
85 | COc1cccc2sc(N(CCCN(C)C)C(=O)c3sc4ccccc4c3Cl)nc12.Cl | -24.6
86 | Cn1c(SCC(=O)N/N=C/C=C\c2ccccc2[N+](=O)[O-])nc2ccccc21 | 10.4
87 | O=C(NCCCn1ccnc1)/C(=C/c1ccco1)NC(=O)c1cccs1 | -53.2
88 | N#Cc1c(-c2ccco2)cc(-c2ccc(F)cc2)nc1N | -2.08
89 | Cc1cc(C(=O)CSc2nc(N)cc(=O)[nH]2)c(C)n1CCc1ccc(F)cc1 | 1.93
90 | O=C(CN1c2ccccc2Sc2ccccc21)NNC(=O)Nc1cccc(Cl)c1 | 2.84
91 | Cc1cc(C(=O)N2CCCC(N3CCN(c4cccc(C(F)(F)F)c4)CC3)C2)no1 (stereo not drawn) | -2.14
92 | O=C(Cc1ccc(S(=O)(=O)N2CCOCC2)s1)N1CCN(c2cccc(C(F)(F)F)c2)CC1 | -31.7
93 | Cc1c(Br)c([N+](=O)[O-])nn1CCCC(=O)N1CCN(c2ccccc2)CC1 | -32.4
